These results are taken from patent US20250354175, “ATTP MV4-DERIVED SITE-SPECIFIC RECOMBINATION AND ITS USE FOR INTEGRATION OF SEQUENCE OF INTEREST” (INSTITUT NATIONAL DE RECHERCHE POUR L'AGRICULTURE, …, published 2025).

The target of the assay is T1, mv4Int (369 aa integrase) (Lactobacillus delbrueckii bacteriophage …).
T1 chain: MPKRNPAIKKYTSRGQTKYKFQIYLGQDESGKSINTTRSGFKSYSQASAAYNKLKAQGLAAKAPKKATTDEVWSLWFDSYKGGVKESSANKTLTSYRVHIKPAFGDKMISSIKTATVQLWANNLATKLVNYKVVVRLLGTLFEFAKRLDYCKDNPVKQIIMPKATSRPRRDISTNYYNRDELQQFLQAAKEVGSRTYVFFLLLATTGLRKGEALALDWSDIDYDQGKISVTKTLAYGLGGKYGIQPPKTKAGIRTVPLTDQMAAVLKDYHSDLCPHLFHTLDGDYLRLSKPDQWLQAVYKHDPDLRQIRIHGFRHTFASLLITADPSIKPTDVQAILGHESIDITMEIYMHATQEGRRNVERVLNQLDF
The assay is described as follows: cleavage_in_vitro; recombination with attP sharing same overlap. As to conditions: tags: expressed from pET15b; label: Cy3; dsDNA, one strand shown.

Turning to TCAAATAAGGTTTTCTCCTTAATAAGGTCAAATGGTATC, the binding signal stood at 15 fold decrease vs WT.
